Common to all, as to assay: NCI-60 one-dose screen, 48 h (100 = growth as untreated, 0 = no growth, -100 = all killed)
One experiment concerns DU-145 prostate. The settings on record: 10 µM unless noted.
Another experiment concerns K-562 leukemia. The conditions noted are these: 10 µM unless noted.
Another experiment relates to MALME-3M melanoma. The settings on record: 10 µM unless noted.
The next experiment relates to MDA-MB-231 breast. The conditions noted are these: 10 µM unless noted.
For the next experiment, the system named is SF-268 CNS. The conditions noted are these: 10 µM unless noted.
In a further experiment the test system is SF-295 CNS. The settings on record: 10 µM unless noted.
In the next experiment the test system is SF-539 CNS. The settings on record: 10 µM unless noted.
Another experiment concerns UACC-257 melanoma. The conditions noted are these: 10 µM unless noted.
For a further experiment, the system named is M14 melanoma. The conditions noted are these: 10 µM unless noted.
A further experiment has as its system HCT-15 colon. The conditions noted are these: 10 µM unless noted.
A further experiment relates to HT29 colon. The conditions noted are these: 10 µM unless noted.
A further experiment deals with SNB-75 CNS. The conditions noted are these: 10 µM unless noted.
The subject of another experiment is SNB-19 CNS. The settings on record: 10 µM unless noted.
The test system of the next experiment is U251 CNS. The conditions noted are these: 10 µM unless noted.
The next experiment has as its system PC-3 prostate. The conditions noted are these: 10 µM unless noted.
The next experiment concerns SK-MEL-5 melanoma. The conditions noted are these: 10 µM unless noted.
A further experiment concerns UACC-62 melanoma. The settings on record: 10 µM unless noted.
In a further experiment the test system is LOX IMVI melanoma. The settings on record: 10 µM.
The next experiment relates to SK-MEL-28 melanoma. The settings on record: 10 µM unless noted.
Another experiment concerns RXF 393 renal. The conditions noted are these: 10 µM unless noted.

The panel holds about 83,000 compounds, 20% with a hit somewhere; the sample as a whole holds those more often.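 48-hour exposure, single concentration, 96-well plates; percent growth endpoint where 0 means no net growth. Active: below 10.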 Values without a mark were called inactive. Activity calls are given as the source filed them.

For the compound `CCCCn1c(O)c(N=Nc2nc(-c3cc4ccccc4oc3=O)cs2)c2cc(Br)ccc21`, the growth was 108% with DU-145 prostate; 105% with K-562 leukemia; 105% in the experiment with MALME-3M melanoma; 106% in the experiment with MDA-MB-231 breast; 97% in the experiment on SF-268 CNS; 105% in the experiment with SF-295 CNS. Moreover, the growth with SF-539 CNS was 103%; in the experiment with UACC-257 melanoma, 103%; in the experiment with M14 melanoma, 112%; in the experiment on HCT-15 colon, 102%; with HT29 colon it was 112%; in the experiment with SNB-75 CNS it was 102%. The growth with SNB-19 CNS was 95.3%; in the experiment on U251 CNS, 101%; with PC-3 prostate it was 97.4%; in the experiment with SK-MEL-5 melanoma, 98.3%; in the experiment with UACC-62 melanoma, 93.5%; in the experiment with LOX IMVI melanoma, 94.7%. Moreover, in the experiment with SK-MEL-28 melanoma, the growth was 104%.

For `COc1ccc(-c2nc(SCC(C)C)nc(NCCc3c[nH]c4ccccc34)c2C#N)cc1`, the growth was 77.2% in the experiment on DU-145 prostate; 33.1% with K-562 leukemia; 87.3% in the experiment with MALME-3M melanoma; 36.5% with MDA-MB-231 breast; -8.09% (active) with RXF 393 renal; 58.1% in the experiment with SF-268 CNS. For the same compound, the growth in the experiment on SF-295 CNS is 45%; in the experiment with SF-539 CNS, 48%; in the experiment with UACC-257 melanoma, 98.1%; in the experiment with M14 melanoma, 81.2%; with HCT-15 colon, 29.4%; in the experiment with U251 CNS it was 40.7%. In addition, the growth is 24% with PC-3 prostate; 37.2% with SK-MEL-5 melanoma; 76.2% with UACC-62 melanoma; 46.1% with LOX IMVI melanoma; 71.5% in the experiment with SK-MEL-28 melanoma.

For the compound `COc1cc(CNC(=O)/C=C/c2ccc3c(c2)OCO3)ccc1OCc1cn(-c2cccc(C(F)(F)F)c2)nn1`, the growth was 30% in the experiment with DU-145 prostate; 24.7% in the experiment on K-562 leukemia; -11.9% (active) in the experiment with MALME-3M melanoma; -28.9% (active) with RXF 393 renal; 39% with SF-268 CNS; -20.7% (active) in the experiment with SF-295 CNS. For the same compound, the growth in the experiment on SF-539 CNS is -81.2% (active); with UACC-257 melanoma it was 18.1%; in the experiment with M14 melanoma, 4.8% (active); in the experiment on HCT-15 colon it was 38.2%; with HT29 colon, 17.6%; with SNB-75 CNS it was 41.1%. For the same compound, the growth was 33.1% in the experiment on SNB-19 CNS; -32.9% (active) in the experiment on U251 CNS; 0.703% (active) in the experiment with PC-3 prostate; 33.2% in the experiment with SK-MEL-5 melanoma; -29.2% (active) with UACC-62 melanoma.

Consider `CC(=O)Nc1cccc(Nc2nc(NCc3ccccc3)c3ccccc3n2)c1`, for which the growth was -93.7% (active) in the experiment on DU-145 prostate; -59% (active) in the experiment with K-562 leukemia; -94.2% (active) in the experiment on MALME-3M melanoma; -95.2% (active) in the experiment on RXF 393 renal; -72.8% (active) in the experiment on SF-268 CNS; -98.9% (active) in the experiment on SF-295 CNS. Also, the growth with SF-539 CNS was -98% (active); in the experiment on UACC-257 melanoma, -83.6% (active); in the experiment on M14 melanoma, -86.5% (active); with HCT-15 colon it was -87.1% (active); with HT29 colon, -86.5% (active); with SNB-75 CNS, -93.8% (active). The growth with SNB-19 CNS was -98.3% (active); in the experiment on U251 CNS it was -76.4% (active); in the experiment with PC-3 prostate it was -73.2% (active); with SK-MEL-5 melanoma it was -98.2% (active); with UACC-62 melanoma, -97.8% (active); with SK-MEL-28 melanoma, -95.9% (active).

`CC1CCCCN1CCCNC(=O)N/C(N)=N/c1nc2ccccc2s1` (stereo unspecified): the growth was 72.1% in the experiment with DU-145 prostate; -27.6% (active) with K-562 leukemia; -93.2% (active) in the experiment on MALME-3M melanoma; 5.45% (active) with RXF 393 renal; 49.7% in the experiment on SF-268 CNS; 15.3% in the experiment on SF-295 CNS. The growth in the experiment on SF-539 CNS is -60.9% (active); in the experiment with UACC-257 melanoma it was -86.8% (active); in the experiment with M14 melanoma it was -85.2% (active); in the experiment with HCT-15 colon it was -13.6% (active); with HT29 colon, 3.14% (active); in the experiment with SNB-75 CNS, 4.11% (active). Further, the growth in the experiment with SNB-19 CNS is 61.5%; with U251 CNS it was 40.8%; in the experiment with PC-3 prostate it was 31.6%; with SK-MEL-5 melanoma, -96.7% (active); in the experiment on UACC-62 melanoma, -84.2% (active); in the experiment with SK-MEL-28 melanoma, -97% (active).

As for `CC(C)c1ccc2c(N)c(C(=O)Nc3cccc(C(F)(F)F)c3)sc2n1`, the growth was 73.4% in the experiment with DU-145 prostate; 8.51% (active) with K-562 leukemia; 80.3% in the experiment with MALME-3M melanoma; 42.1% in the experiment with RXF 393 renal; 94.2% in the experiment with SF-268 CNS; 64.9% with SF-295 CNS. Also, the growth was 66.6% in the experiment on SF-539 CNS; 90.1% with UACC-257 melanoma; 32.8% in the experiment with M14 melanoma; -0.908% (active) in the experiment with HCT-15 colon; 29.2% with HT29 colon; 129% in the experiment on SNB-75 CNS. For the same compound, the growth is 87.3% in the experiment on SNB-19 CNS; 71.1% in the experiment on U251 CNS; 73.7% in the experiment on PC-3 prostate; 72.3% in the experiment on SK-MEL-5 melanoma; 92.5% with UACC-62 melanoma; 80.2% in the experiment with SK-MEL-28 melanoma.

In the case of `COc1ccc(-c2cc(C(=O)NCc3ccccc3)nn2-c2ccc(S(C)(=O)=O)cc2)cc1OC`, the growth in the experiment with DU-145 prostate is 105%; with K-562 leukemia, 105%; in the experiment on MALME-3M melanoma it was 108%; in the experiment with RXF 393 renal, 110%; in the experiment with SF-268 CNS, 97.3%; in the experiment on SF-295 CNS it was 98.1%. Further, the growth with SF-539 CNS is 95.2%; in the experiment on UACC-257 melanoma, 105%; in the experiment with M14 melanoma, 111%; with HCT-15 colon it was 108%; in the experiment with HT29 colon it was 102%; with SNB-75 CNS, 62.5%. Besides, the growth in the experiment on SNB-19 CNS is 95.2%; in the experiment on U251 CNS, 99.2%; with PC-3 prostate, 110%; in the experiment with SK-MEL-5 melanoma, 97.1%; in the experiment on UACC-62 melanoma, 111%; with SK-MEL-28 melanoma, 134%.

As to `Cc1c(C(=O)NNC(=O)c2ccc(Cl)cc2)nnn1-c1ccc(Cl)cc1`, the growth in the experiment with DU-145 prostate was 108%; with K-562 leukemia, 86.3%; in the experiment with MALME-3M melanoma, 86.9%; with RXF 393 renal, 92.7%; in the experiment with SF-268 CNS, 105%; in the experiment on SF-295 CNS, 82.7%. Also, the growth was 99.6% with SF-539 CNS; 94.1% with UACC-257 melanoma; 93.6% in the experiment with M14 melanoma; 93.5% in the experiment with HCT-15 colon; 92.3% with HT29 colon; 83.6% with SNB-75 CNS. Moreover, the growth was 95.1% in the experiment with SNB-19 CNS; 99.8% with U251 CNS; 95.4% in the experiment on PC-3 prostate; 99.5% with SK-MEL-5 melanoma; 86.1% in the experiment with UACC-62 melanoma; 94% in the experiment on SK-MEL-28 melanoma.

With `C=Cn1cc(C(=O)O)c(=O)c2cc(F)c(N3CCN(c4nccc(-c5nccs5)n4)CC3)cc21`, the growth in the experiment on DU-145 prostate is -3.99% (active); in the experiment on K-562 leukemia, 11.4%; with MALME-3M melanoma it was -29.2% (active); in the experiment on RXF 393 renal it was -52.3% (active); in the experiment on SF-268 CNS it was 22%; in the experiment with SF-295 CNS, -26.4% (active). The growth is -42.7% (active) with SF-539 CNS; -27.3% (active) in the experiment on UACC-257 melanoma; -1.11% (active) in the experiment with M14 melanoma; -51.5% (active) with HCT-15 colon; -52% (active) in the experiment with HT29 colon; -23.3% (active) in the experiment with SNB-75 CNS. The growth in the experiment on SNB-19 CNS was -0.431% (active); in the experiment on U251 CNS, 5.03% (active); in the experiment on PC-3 prostate it was 8.48% (active); in the experiment on SK-MEL-5 melanoma, -47.7% (active); in the experiment with UACC-62 melanoma it was -84.7% (active); in the experiment on SK-MEL-28 melanoma, -38.5% (active).

(Values after PubChem BioAssay (NCI).)
